According to PubChem BioAssay (NCI):
Compounds without any hit were thinned out: in the full panel of roughly 83,000, 20% have a hit.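 The test compound was applied at a single concentration to cells in 96-well plates for 48 hours, and percent growth was recorded.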 Values without a mark were called inactive. Active and inactive are the calls of the source. The calls were made as follows: active = growth percent below 10; inactive = the rest.

Assays:
Test in all cases: NCI-60 one-dose screen, 48 h (100 = growth as untreated, 0 = no growth, -100 = all killed)
Settings in all cases: 10 µM unless noted
NCI-H23 lung = tested on: NCI-H23 lung
NCI-H226 lung = tested on: NCI-H226 lung
NCI-H322M lung = tested on: NCI-H322M lung
HOP-62 NSCLC = tested on: HOP-62 NSCLC
NCI-H460 lung = tested on: NCI-H460 lung
HOP-92 NSCLC = tested on: HOP-92 NSCLC
NCI-H522 lung = tested on: NCI-H522 lung
A549/ATCC NSCLC = tested on: A549/ATCC NSCLC
786-0 renal = tested on: 786-0 renal
COLO 205 colon = tested on: COLO 205 colon

Row | SMILES | growth (NCI-H23 lung) | growth (NCI-H226 lung) | growth (NCI-H322M lung) | growth (HOP-62 NSCLC) | growth (NCI-H460 lung) | growth (HOP-92 NSCLC) [%] | growth (NCI-H522 lung) | growth (A549/ATCC NSCLC) | growth (786-0 renal) | growth (COLO 205 colon)
1 | Cn1cc(-c2cc3ncnc(Nc4ccc(NC(=O)Nc5cc(C(C)(C)C)on5)cc4)c3s2)cn1 | 29.4% | 30.7% | 57.4% | 62.7% | 42.6% | 22.5 | 32.5% | 31.6% | 3.44% (active) | 12.9%
2 | O=C(Nc1cc(C(F)(F)F)cc(C(F)(F)F)c1)Nc1ccc2oc(=O)ccc2c1 | -0.22% (active) | 18.8% | 13.4% | 23.9% | 6.36% (active) |  | -13.5% (active) | 15.2% | 10.6% | -12.3% (active)
3 | COc1ccc(OC)c(NC(=O)CCCCCCNC(=O)C(O)(O)C(F)(F)F)c1 | 48.6% | 78.7% | 61% | 36.8% | 39% |  | -0.794% (active) | 47.7% | 50% | 10.5%
4 | COc1cc2c3c(cc4c5c(ccc4c3c1OC)OCO5)N(CCN(C)C)C2=O | -17.8% (active) | -58.8% (active) | 0.11% (active) | 6.73% (active) | -20.5% (active) |  | -6.46% (active) | 0.384% (active) | -16.2% (active) | -10.7% (active)
5 | Cn1c(SCC(=O)c2ccc(F)cc2)nc2ccccc2c1=O | 84.5% | 93% | 99.8% | 93.6% | 101% | 61.3 | 83.9% | 104% | 96.8% | 123%
6 | O=c1nc(Nc2ccc([N+](=O)[O-])cc2O)sc2ccccc12 | 40.4% | 57.2% | 51.4% | 47% | 22.1% |  | 14.2% | 41.7% | 37.7% | 96.5%
7 | CCc1cc(OC(=O)N2CCC(N3CCCCC3)CC2)ccc1Nc1cc(-c2ccc(-n3cccn3)cc2)[nH]n1 | 80.3% | 77.9% | 101% | 66.3% | -15.5% (active) |  | 96.2% | 53.8% | 58% | 60.1%
8 | O=C(Nc1ccc(N2CCOCC2)cc1)Nc1ccc2c(ccn2C(=O)c2cccc(F)c2)c1 | 66.7% | 41.4% | 92.5% | 31.1% | 38.8% |  | 73.7% | 59.5% | 28.4% | 82.1%
9 | CC1CC(=O)C2=C(C1)Nc1ccc(Br)cc1CC2c1c[nH]c2ccc(Br)cc12 (centres undefined) | 66.8% | 65.5% | 70.9% | 65.2% | 34.5% |  | 18.4% | 42.3% | 51.2% | 66.2%
10 | C#C[C@]1(O)CC[C@H]2[C@@H]3CC=C4c5sc(Nc6ncccc6C)nc5CC[C@]4(C)[C@H]3CC[C@@]21C | 9.38% (active) | 23.4% | 32.8% | 11.9% | 0.476% (active) |  | 25.9% | 21.8% | -56.2% (active) | 34.8%
11 | COc1cccc2c1C=CC1(O2)Oc2cccc(OC)c2C=C1C (centres undefined) | 34.8% | 57.4% | 46.1% | 55.9% | 7.1% (active) |  | 12.6% | 25.1% | 26.9% | 16.6%
12 | NS(=O)(=O)c1nnc(/N=C/c2c(O)[nH]c3ccccc23)s1 | 96.3% | 95% | 104% | 86.6% | 105% | 88.1 | 99.9% | 108% | 98.2% | 115%
13 | CN1CCN(c2ccc(Nc3nc(NCCNC(=O)c4ccccc4)c4sccc4n3)cc2)CC1 | 74.2% | 108% | 85.2% | 104% | 74% |  | 68.4% | 67.4% | 45.6% | 56.5%
14 | Cn1cc(-c2nc(N)nnc2-c2c[nH]c3ccc(Br)cc23)c2cc(F)ccc21 | 93.3% | 96.6% | 86.1% | 103% | 97.7% |  | 89.1% | 103% | 98.3% | 103%
15 | COCCOc1ccc2ncc(C#Cc3cncc(C(=O)Nc4ccc(CN5CCN(C)CC5)c(C(F)(F)F)c4)c3)n2n1 | -48.7% (active) | -12.7% (active) | 18.7% | 18.4% | 0.556% (active) |  | -56.4% (active) | 10.3% | -15.3% (active) | -32.7% (active)
16 | COc1ccc2c(c1)c(-c1nnc(N)nc1-c1c[nH]c3ccc(F)cc13)cn2C | 44.6% | 57.8% | 87% | 54.7% | 15.1% | 68.7 | 27.2% | 50.7% | 46% | 41.4%
17 | CC1=C(C)C(=O)C(Nc2cccc(C(=O)OC(C)(C)C)c2)=C(Cl)C1=O | 92.4% | 91.3% | 99.5% | 103% | 99.8% |  | 81.7% | 90.4% | 96.5% | 
18 | O=C(COc1ccc(/C=C2\C(=O)Nc3ccc(F)cc32)cc1)Nc1ccccc1 | 95% | 96.6% | 99.3% | 99.5% | 96.1% | 116 | 93.9% | 96.7% | 105% | 113%
19 | CN1CCN(c2ccc(Nc3nc(NCCCNS(=O)(=O)c4cccc(F)c4)c4sccc4n3)cc2)CC1 | 84% | 112% | 68% | 96.6% | 19.9% |  | -1.42% (active) | 44.8% | -24.1% (active) | 27.1%
20 | CC[C@]12C=CCN3CC[C@]4(C(=C(C(=O)OC)C1)Nc1cc5c(cc14)[C@@H]1[C@H](O5)[C@@H](O)[C@@]4(CC)CC(C(=O)OC)=C5Nc6cc(O)ccc6[C@@]56CCN1C46)C32 (some centres undefined) | -40.9% (active) | -1.32% (active) | 0.163% (active) | 16.6% | 10.3% |  | -22.8% (active) | 20.2% | 6.94% (active) | -48% (active)
21 | COc1ccc(OC)c(CCn2cncc2-c2c[nH]c3ccc(Cl)cc23)c1 | 38.1% | 59.5% | 88.4% | 49.5% | 46.1% | 20.8 | 3.34% (active) | 33.3% | 69.7% | 29.8%
22 | Cc1[nH]c(C(=O)Nc2ccc(C(=O)NCC3CCNCC3)cc2OC(C)C)c(Cl)c1Cl | 83% | 83.6% | 92.1% | 86.4% | 34.7% | 65.9 | 90.7% | 65.4% | 79.8% | -13.3% (active)
23 | FC(F)(F)c1cc(Br)cc(-c2cc(-c3ccc4c(c3)OCCO4)[nH]n2)c1 | 40.1% | 53.8% | 45.4% | 52.2% | 5.69% (active) |  | 20.5% | 22.1% | 28.3% | -12.9% (active)
24 | Clc1ccc2[nH]cc(-c3nn4cc(-c5cccnc5)nc4s3)c2c1 | 92.8% | 96.5% | 98% | 82.2% | 99.9% | 83.6 | 97.1% | 99.4% | 113% | 88.9%
25 | CCCC[n+]1ccc(SCC(=O)n2ccc3ccccc32)c2ccccc21 | 74.5% | 71.1% | 96.4% | 103% | 97.8% |  | 83.2% | 87.5% | 106% | 99.8%
26 | O=C(CSc1nc2ccccc2c(=O)n1-c1ccc(S(=O)(=O)Nc2ccc(Cl)nn2)cc1)Nc1ccc(S(=O)(=O)Nc2ccc(Cl)nn2)cc1 | 100% | 99% | 101% | 104% | 101% |  | 101% | 105% | 98.7% | 111%
27 | CCCCCCCCCCCC(=O)NC(C)(C)C(=O)N1CCCC1C(=O)NC(C)(C)C(=O)NC(C)(C)C(=O)N1CCCC1C(=O)NC(C)(C)C(=O)NC(C)(C)C(=O)N1CCCC1C(=O)NC(C)C(=O)NCCC(=O)NC(C)C(=O)NC(C)(C)C(=O)NC(C)(C)C(=O)NC(C)(C)C(=O)NCCC(=O)NC(C)(C)C(=O)NC(C)(C)C(=O)NC(C)(C)C(=O)NC(C)C(=O)NCCC(=O)O (centres undefined) | -92.9% (active) | -61.8% (active) |  | -93.3% (active) | -79.7% (active) |  | -89.8% (active) | -77.9% (active) | -96.3% (active) | -89.2% (active)
